Assay outcomes: PubChem, National Center for Advancing Translational Sciences (NCATS)
JMJD2A Tudor = blocks the human JMJD2A Tudor domain; O75164; AlphaScreen JMJD2A-Tudor / H3K4me3 peptide binding; Potency, µM (top dose mostly 114 µM), without a hit: top-dose activity change, negative = inhibition, usual class: inhibitors; 390,000 compounds, 4.4% hits; also: potency is read from the fitted curve at half-maximal effect; % is scaled to controls: 0 for no effect and ±100 for the full control effect; nearly all actives have a fitted effect of over 50% in size
PI5P4Ka inh = PI5P4K alpha (human) kinase inhibition; P48426; PI5P4Kalpha enzyme, ADP-Glo luminescence, 60 min; hits give low values; max response, %; 330,000 compounds, 1.2% hits; AID 652105; active = max response of -50% or lower; inconclusive = between -30% and -50%; inactive = -30% or higher; also: value at the top dose of about 77 µM; % is scaled to controls: 0 for no effect and ±100 for the full control effect
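ADP-Glo luminescence end-point read after a 60 min room-temperature kinase reaction of PI5P4Kalpha plus substrate, initiated with ATP at 5 microM final. Buffer: 0.038 M HEPES pH 7.4, EGTA, 0.1% CHAPS, 5% DMSO.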
HP1b binding inh = blocks HP1-beta chromodomain binding to methylated histone tails; P83916; AlphaScreen HP1-beta / biotin-H3K9me3 peptide binding; Potency, µM (top dose mostly 114 µM), inactives show at the highest dose activity change, negative = inhibition, actives largely listed as inhibitors; 390,000 compounds, 0.56% hits; AID 540317; also: potency is read from the fitted curve at half-maximal effect; nearly all actives have a fitted effect of over 70% in size
Target sequence (P83916 whole entry, looked up): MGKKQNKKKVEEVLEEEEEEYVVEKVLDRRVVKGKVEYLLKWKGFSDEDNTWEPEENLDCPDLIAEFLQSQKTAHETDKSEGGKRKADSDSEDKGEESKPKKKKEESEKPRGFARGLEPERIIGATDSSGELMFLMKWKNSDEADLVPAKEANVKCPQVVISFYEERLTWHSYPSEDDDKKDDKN
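Compound inhibition of the preformed complex between 50 nM HP1-beta and 50 nM biotinylated H3K9me3 peptide was read by AlphaScreen. Buffer was PBS pH 7.4 with 0.01% Tween-20. Incubations ran 30 min at room temperature, with 10 ug/mL donor/acceptor beads.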
PLK1 PBD block = inhibitors of human PLK1 polo-box domain binding. Plk1 PBD binding of FITC phosphopeptide, fluorescence polarization. Potency, µM, without a hit: max response, negative = inhibition, hits mostly inhibitors. 360,000 compounds, 2.8% hits. AID 720504; also: potency is read from the fitted curve at half-maximal effect; series mostly up to about 57 µM; % is scaled to controls: 0 for no effect and ±100 for the full control effect; nearly all actives have a fitted effect of over 65% in size
BAZ2B block = blocks human BAZ2B. Q9UIF8. AlphaScreen BAZ2B-H3K14Ac peptide displacement. Potency, µM (titrated, usually from 114 µM), without a hit: at the highest dose activity change, negative = inhibition, usual class: inhibitors. 360,000 compounds, 4.4% hits; also: potency is read from the fitted curve at half-maximal effect; % is scaled to controls: 0 for no effect and ±100 for the full control effect; nearly all actives have a fitted effect of over 60% in size
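BAZ2B (50 nM) with biotin-H3(5-23)K14Ac peptide (50 nM) in PBS pH 7.4, 0.01% Tween-20, preformed 30 min, then compound 30 min at room temperature; top concentration 110uM. AlphaScreen streptavidin donor/nickel chelate acceptor beads (10 ug/mL final), 20 min dark, signal read.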
G9a inh = G9a (human) methyltransferase inhibition. Q96KQ7. Potency, µM (doses to about 102 µM), for the others: top-dose activity, negative = inhibition, actives largely listed as inhibitors. 350,000 compounds, 8.8% hits. AID 504332. G9a H3K9 monomethylation, AlphaScreen, 2 h; also: potency is read from the fitted curve at half-maximal effect; % is scaled to controls: 0 for no effect and ±100 for the full control effect; nearly all actives have a fitted effect of over 75% in size
Target sequence (Q96KQ7 913-1193 limits assumed): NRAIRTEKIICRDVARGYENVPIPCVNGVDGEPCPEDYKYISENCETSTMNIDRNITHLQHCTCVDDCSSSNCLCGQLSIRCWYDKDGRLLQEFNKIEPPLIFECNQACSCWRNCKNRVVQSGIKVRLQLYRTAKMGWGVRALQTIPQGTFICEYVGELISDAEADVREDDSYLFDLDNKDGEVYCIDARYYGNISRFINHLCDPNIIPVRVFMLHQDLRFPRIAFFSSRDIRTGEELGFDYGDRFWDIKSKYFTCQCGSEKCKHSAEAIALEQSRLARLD
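G9a (20 nM) was preincubated 15 min with compound, then reacted 2 h at room temperature with 500 nM biotin-H3K9 peptide and 20 µM SAM. Monomethyl-H3K9 detected by AlphaScreen using anti-H3K9me1 antibody.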
Numbers without * were called inactive; ? = inconclusive; · = not tested or not shown; ! = not confirmed by another sample; [ ] = another dose, or the depositor's remark. This is a sample that favours compounds with a hit; in the whole collection about 12% have one here. Unless noted, calls follow the shape of the dose curve; as a rule, active = well fitted curve in the direction sought with a large enough effect; inconclusive = small, poorly fitted or top-dose-only effect, or another doubt; inactive = no such curve, though single readings can be large; an effect the other way counts as inactive or inconclusive.

SMILES	JMJD2A Tudor	PI5P4Ka inh	HP1b binding inh	PLK1 PBD block	BAZ2B block	G9a inh
COc1ccc(/C=N/N(C)c2cc(=O)n(C)c(=O)[nH]2)cc1OC	-17%	-2	28%	-6%	79µM*	40µM*
COc1cc(C2Nc3cccc4cccc(c34)N2)ccc1OC(C)=O	56µM*	?	-37%	27µM*	?	14µM*
CN(C)c1ncc2nc(-c3ccc(F)cc3)c(=O)n(C[C@H]3CCCO3)c2n1	·	·	·	·	·	3%[0.501 µM]
O=C(c1cnn(-c2ccc(F)cc2)c1-n1cccc1)N1CCN(c2ccccc2)CC1	-13%	·	27%	·	-6%	?
CCCN(C(=O)/C=C/c1ccc(S(=O)(=O)N(CC)CC)cc1)C1CCS(=O)(=O)C1 (stereo not given)	-4%	-5	40%	-1%	·	·
S=c1[nH]nc(CN2CCCCC2)n1Cc1ccccc1	13µM*	-19	21%	-20%	-23%	22µM*
O=S(=O)(c1ccc(=S)[nH]c1)N1CCCCCC1	4%	-2	32%	?	1%	?
Cc1cccc(Cn2c(=O)n3nc(-c4ccccc4)nc3c3ccccc32)c1	9%	·	42%	·	4%	-3%[59 µM]
COCCN(C(=O)CSc1nnc(C)n1Cc1ccccc1)c1c(N)n(Cc2ccccc2)c(=O)[nH]c1=O	?	-18	-12%	27µM*	·	?
COc1cc(C(=O)ON=C2C(C)=CC(=O)C=C2C)cc(OC)c1OC	-12%	·	21%	?	?	32µM*
CC1Cc2ccccc2N1C(=S)NC(=O)c1ccco1 (stereo not given)	-35%	-22	?	-17%	·	40µM*
Cc1ccc(/C=c2\sc3n(c2=O)CN(c2cccc(Br)c2)CN=3)o1	?	5	-7%	-13%	?	?
N#Cc1c(/N=C/c2cccs2)sc2c1CCCCC2	40µM*	0	?	-12%	8.9µM*	14µM*
CCC(=O)NC(NC(=S)Nc1ccc(S(N)(=O)=O)cc1)C(Cl)(Cl)Cl (stereo not given)	-9%	7	5%	-9%	-7%	8.9µM*
Cc1ccc(C2C(=O)c3ccccc3C2=O)cc1	-15%	-1	1%	-9%	?	?
O=S(=O)(c1cccs1)N1CN(Cc2ccco2)c2nc3ccccc3nc21	?	-3	-7%	-4%	?	40µM*
CCOC(=O)c1sc2nc(N3CCOCC3)c3c(c2c1N)CCC3	9%	-6	11%	-3%	7%	6%
O=C(NC(=S)NNC(=O)c1ccccc1O)c1cccs1	45µM*	-3	-27%	-19%	?	-16%
O=C1CC(c2nc3ccccc3n2Cc2c(F)cccc2Cl)CN1c1cccc(C(F)(F)F)c1 (stereo not given)	-5%	·	23%	·	-15%	-1%[59 µM]
CN(C)CCOC(C)(c1ccccc1)c1ccccn1 (stereo not given)	-7%	0	8%	-18%	0%	10µM*!
CCn1c(C)cc(/C=C2\NC(=O)N(CC(=O)Nc3cccc(C)c3)C2=O)c1C	-19%	-9	11%	-11%	?	?
COc1ccc(C2CC(=O)c3cc(-c4nc(-c5cccc([N+](=O)[O-])c5)cs4)c(=O)n(-c4ccccc4C)c3C2)cc1 (stereo not given)	-16%	·	24%	·	?	3.5µM*
Cc1c(C(=O)Nc2ccc3c(c2)OCCO3)sc2nc(-c3ccccc3)cn12	?	·	0%	-4%	-26%	-23%[59 µM]
C#CC(N)CCC(=O)O (stereo not given)	·	·	·	·	·	37%[59 µM]
COc1ccccc1NS(=O)(=O)c1cc(NC(=O)COc2ccccc2F)ccc1N1CCOCC1	-19%	-22	18µM*	24µM*	·	·
O=[S+]([O-])(c1ccc2c(c1)OCCO2)N1CCN([S+](=O)([O-])c2ccc(F)cc2Br)CC1	-10%	·	·	·	·	·
O=C(CSc1ncnc2nc[nH]c12)c1ccc(Cl)cc1	18µM*	-55*	-36%	?	?	·
CC1CCN(C(=O)C(C)OC(=O)CSc2ccc([N+](=O)[O-])cc2)CC1 (stereo not given)	?	?	-13%	15µM*	7%	7%[12.7 µM]
C/C(=N/Nc1ccccc1[N+](=O)[O-])c1ccc([N+](=O)[O-])cc1	-19%	2	11%	-10%	?	-15%[2.33 µM]
